Most compounds without a hit are left out; they make up all but 21% or so of the library.
Cycloheximide cs – Cycloheximide Counterscreen for Small Molecule Inhibitors of Shiga Toxin. max response, %. 300,000 tested, 12% active. cell reporter, cycloheximide protein synthesis inhibition counterscreen; in the data active = max response mostly above about 13%, no sharp cut-off; inactive = mostly below about 14%; also: read at 38.3 µM for the half of the compounds with a filed dose; 0% is about no effect
Shiga toxin inh – A qHTS for Small Molecule Inhibitors of Shiga Toxin; inhibition, % at 38.7 µM; AID 2315, 2010; 290,000 tested, 9.2% active; Vero cells, Shiga toxin protein synthesis inhibition reporter; in the data active = inhibition mostly above about 28%, no sharp cut-off; inactive = mostly below about 43%; also: 0% is about no effect
Pf growth 48h – Primary qHTS for delayed death inhibitors of the malarial parasite plastid, 48 hour incubation; P. falciparum luciferase growth in erythrocytes, 48 h; Potency, µM (series often up to 28.7 µM), for the others: at the highest dose activity change, negative = inhibition, most hits filed as inhibitors; 310,000 tested, 5.9% active; also: potency is read from the fitted curve at half-maximal effect; % is scaled to controls: 0 for no effect and ±100 for the full control effect
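Growth was read as firefly luciferase luminescence after a 48 h, 37 C, 5% CO2 exposure of compounds to reporter-bearing P. falciparum cultures (0.1% parasitemia, 2% hematocrit final) in Albumax-supplemented RPMI 1640.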
HCV inhibitor – qHTS Assay for Inhibitors of Hepatitis C Virus (HCV); AID 651820, 2012; Potency, µM (series often up to 41.8 µM), without a hit: top-dose activity change, negative = inhibition, actives largely listed as inhibitors; 340,000 tested, 3.4% active; Huh7.5.1 HCVcc-Cre infection, luciferase reporter, 44 h; also: potency is read from the fitted curve at half-maximal effect; % is scaled to controls: 0 for no effect and ±100 for the full control effect
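Compounds are dispensed onto cells plated 4 h earlier at 1,000 per well, with HCVcc-Cre virus (about 0.5 moi) added next. Following 44 h of culture, luminescent signal is measured for 15 sec after 15 min with substrate at room temperature.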
Pf growth 96h – Primary qHTS for delayed death inhibitors of the malarial parasite plastid, 96 hour incubation | AID 504834, 2011 | 320,000 tested, 6.9% active | Potency, µM (top dose mostly 28.7 µM), without a hit: at the highest dose activity change, negative = inhibition, hits mostly inhibitors | P. falciparum luciferase reporter growth, 96 h; also: potency is read from the fitted curve at half-maximal effect; % is scaled to controls: 0 for no effect and ±100 for the full control effect
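Two-generation exposure (96 h) targets delayed-death phenotype. Reporter parasites carrying integrated firefly luciferase, in red cells at 2% hematocrit and 0.05% parasitemia final, kept at 37 C, 5% CO2; luminescence loss indicates inhibition.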
HCMV inh – qHTS Assay for inhibitors of the human cytomegalovirus (HCMV) | 410,000 tested, 4.5% active | activity change, negative = inhibition, % at 57.5 µM | HFF cells, HCMV-luciferase reporter, 72 h; active compounds read low | AID 1259415, 2018; in the data active = activity change below about -60%; inconclusive = no clear call, values can overlap the other calls; inactive = above about -39%; also: % is scaled to controls: 0 for no effect and ±100 for the full control effect
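Two compound doses tested in HFFs infected with HCMV-luciferase, MOI 1 PFU/cell, 72 h at 37C. Lysate luminescence read with OneGlo; data normalized against buffer-only and 10uM Salinomycin inhibitor controls.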
* marks the source's active call; other numbers are inactive results; ? = inconclusive; / = not tested or not shown; + = active, no number; [ ] = dose if it differs, or a comment. Unless noted, calls follow the shape of the dose curve; as a rule, active = well fitted inhibition curve with a large enough effect; inconclusive = small, poorly fitted or top-dose-only effect, or another doubt; inactive = no such curve, though single readings can be large or run the other way.

SMILES	Cycloheximide cs	Shiga toxin inh	Pf growth 48h	HCV inhibitor	Pf growth 96h	HCMV inh
COc1ccc(C(=O)N2c3ccccc3C=CC2C#N)cc1 (configuration not stated)	11	-9	12%	-12%	15%	101
Cc1ccc(OC(=O)CSc2nnc(CNC(=O)c3ccccc3)o2)cc1	/	/	/	/	/	-8
O=S(=O)(c1cccs1)N1CCN(CCOc2ccc(Cl)cc2)CC1	/	/	-16%	?	-12%	-82*
CC(C)c1ccc(-c2noc(SCC(=O)N3CCN(c4ccccc4F)CC3)n2)cc1	/	/	/	/	/	-1
C=CCNC(=O)COc1ccc(N(C)S(=O)(=O)c2ccc(NC(C)=O)cc2)cc1	-4	-18	-6%	8%	-5%	36
N#Cc1cnc2nc(SCc3ccccc3)nn2c1	35*	70*	101%	7%	189%	45
CC=C(/C(=C/C)c1ccc(O)cc1)c1ccc(O)cc1	/	/	-14%[12.8 µM]	/	?	/
CCOC(=O)/C(C#N)=C\c1cn(C)c2ccccc12	23	37	0%	5%	35%	25
Cc1cc(=O)[nH]c(SCC(=O)c2ccc(F)c(C)c2)n1	14*	26	?	22%	0.26µM*	?
CC(=O)NC(c1cc(F)c2cccnc2c1O)C1CC1 (configuration not stated)	/	/	?	/	?	27
CCOC(=O)c1cc2c(=O)n3ccccc3nc2n(Cc2ccco2)c1=NC(=O)c1cc(C)cc(C)c1	/	/	/	/	/	-77*
CC(=O)Nc1cc(C(=O)Nc2ccc3c(c2)N(C)C(=O)c2ccccc2S3)ccc1C	/	/	/	/	/	2
O=C1C=C(NCCN2CCOCC2)C(=O)c2cnccc21	-12	-31	1.5µM*	?	1.7µM*	/
O=C(Nc1ccc(F)cc1)Nc1nnc(COc2ccccc2F)s1	2	5	?	?	-6%[5.75 µM]	?
COc1cccc(/C=N/NC(=O)CCCC(=O)Nc2ccc(Br)cc2)c1	0	11	15%	?	-7%	-8
Cc1[nH]nc(SCC(=O)N2CCC(C)CC2)c1[N+](=O)[O-]	17*	18	/	13%	-25%	10
COc1ccccc1OCCSc1nc2ccccc2n1CC(N)=O	-3	-13	38%	9%	18%	7
CCOC(=O)c1cc2ccc3ccccc3c2s1	48*	75*	402%	?	356%	90
COc1ccc(NC(=O)c2cc3c(s2)-c2c(C)cccc2OC3)c(OC)c1	/	/	/	/	/	-21
O=C(N/N=C/c1ccncc1)c1ccccc1OCc1ccc(Br)cc1	-1	-2	-62%	?	1.9µM*	?
CC1(C)CC(=O)C2=C(C1)N(c1ccc(F)cc1)C(=O)CC2c1ccsc1 (configuration not stated)	-7	-13	/	2%	3.3µM*	-34
COc1ccc(/C=C/C(=O)Nc2ccc(Cl)cc2Cl)cc1	/	/	/	/	/	7
Clc1cccc(-c2noc3ncnc(NC4CCCCC4)c23)c1	/	/	/	/	/	-17
Cc1cccc(NC(=O)CNC(=O)c2cc(S(=O)(=O)N(C)C)ccc2N2CCCC2)c1C	/	/	/	/	/	67
CCC1CCCCN1CCCNC(=O)c1cc2c(Cl)nc3ccc(C)cc3c2s1 (configuration not stated)	/	/	/	/	/	-106*
SMILES	Cycloheximide cs	Shiga toxin inh	Pf growth 48h	HCV inhibitor	Pf growth 96h	HCMV inh
C[C@@H]1CN([C@@H](C)CO)C(=O)CCCn2nncc2CO[C@H]1CN(C)Cc1cccnc1	/	/	/	/	/	3
Cc1ccc(NC(=O)C2=CCN(S(=O)(=O)c3ccc(F)cc3)CC2)c(C)c1	-4	-8	13%	-5%[8.37 µM]	0.33µM*	?
Cc1c(Br)c([N+](=O)[O-])nn1CC(=O)N(C)Cc1ccccc1	7	-6	-1%	2%	22%	-13
Cc1ccccc1OCC(=O)Nc1nc2ccccc2[nH]1	32*	108*	166%	-1%	-16%	-15
Cc1cccc2cc(CN(Cc3ccco3)C(=O)c3cccs3)c(=O)[nH]c12	-3	17	10µM*	-2%	9.3µM*	-99*
COc1ccc2c(c1)CCC/C2=N\NC(=O)c1ccoc1C	86*	+	70%	-3%	15%	46
